AHR activator: AHR activators, primary screen, cell-based, luminescence, luciferase reporter, human. Aryl hydrocarbon receptor (Homo sapiens), P35869. AHR-responsive luciferase reporter cells. activation, % at 5 µM. 320,000 compounds, 2.5% hits; in the data active means activation above about 47%;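 further: 0% = vehicle wells and 100% = reference agonist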
Target sequence (P35869 whole entry, looked up): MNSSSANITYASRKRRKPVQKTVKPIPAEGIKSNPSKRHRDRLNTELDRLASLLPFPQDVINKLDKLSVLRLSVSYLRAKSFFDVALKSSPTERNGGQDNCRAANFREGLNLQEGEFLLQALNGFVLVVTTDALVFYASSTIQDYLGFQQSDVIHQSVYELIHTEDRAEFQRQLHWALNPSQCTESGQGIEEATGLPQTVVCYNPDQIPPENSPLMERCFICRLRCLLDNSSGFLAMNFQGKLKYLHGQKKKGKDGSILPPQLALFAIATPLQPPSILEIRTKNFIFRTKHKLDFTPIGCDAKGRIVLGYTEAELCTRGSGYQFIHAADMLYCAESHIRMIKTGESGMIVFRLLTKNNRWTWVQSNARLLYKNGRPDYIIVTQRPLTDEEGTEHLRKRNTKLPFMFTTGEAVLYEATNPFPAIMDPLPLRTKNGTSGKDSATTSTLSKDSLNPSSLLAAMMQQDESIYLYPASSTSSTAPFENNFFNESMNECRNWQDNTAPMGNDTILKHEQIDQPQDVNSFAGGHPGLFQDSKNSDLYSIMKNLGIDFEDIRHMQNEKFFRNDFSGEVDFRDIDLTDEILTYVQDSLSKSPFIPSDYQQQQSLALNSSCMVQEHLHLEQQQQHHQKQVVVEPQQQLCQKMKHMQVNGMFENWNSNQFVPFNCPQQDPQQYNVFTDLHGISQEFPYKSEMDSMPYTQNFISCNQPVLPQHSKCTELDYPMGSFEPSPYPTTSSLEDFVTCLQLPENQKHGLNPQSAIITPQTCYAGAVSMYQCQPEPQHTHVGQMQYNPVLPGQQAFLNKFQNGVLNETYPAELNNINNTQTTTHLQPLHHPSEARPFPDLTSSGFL
SENP6 inh: SENP6 protease inhibitors, primary screen, biochemical, luminescence, uHTS. Sentrin-specific protease 6 (Homo sapiens), Q9GZR1. Recombinant SENP6 catalytic domain, aminoluciferin luminescence. inhibition, % at 10 µM. 330,000 compounds, 1.8% hits;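 active means inhibition above about 50% at the single tested dose, limit read from the data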;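 further: plate controls were DMSO wells with enzyme for no effect and DMSO wells lacking enzyme for full effect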
SENP7 inh: SENP7 protease inhibitors, primary screen, biochemical, luminescence, uHTS; recombinant SENP7, Z-RLRGG-aminoluciferin luminescence, 40 min; 330,000 compounds, 1.5% hits; inhibition, % at 5 µM; Sentrin-specific protease 7 (Homo sapiens), Q9BQF6;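 active means inhibition above about 50% at the single test dose, limit read from the data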;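 further: plate controls were DMSO with enzyme for no effect and no enzyme buffer wells for full effect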
EBI2 block: EBI2 receptor antagonists, beta-arrestin recruitment, primary screen, cell-based, luminescence, 7a,25-OHC stimulation, uHTS | 360,000 compounds, 0.81% hits | G-protein coupled receptor 183 (Homo sapiens), P32249 | 7a,25-OHC stimulated | inhibition, % at 5 µM; in the data active means inhibition above about 38%;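 further: enzyme fragment complementation signal reports receptor beta-arrestin coupling in cells; 0% = agonist plus DMSO wells and 100% = wells without agonist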
SENP8 block-1: human SENP8 protease inhibitors, primary screen, biochemical, fluorescence, Nedd8 protein substrate, uHTS; inhibition, % at 20 µM; 360,000 compounds, 0.64% hits; AID 602440, 2012; recombinant SENP8; in the data active means inhibition mostly above about 40%, no sharp cut-off; inactive means mostly below about 27%
SENP8 block-2: SENP8 protease inhibitors, primary screen, biochemical, luminescence; purified SENP8, Z-RLRGG-aminoluciferin cleavage; AID 2540, 2010; Sentrin-specific protease 8 (Homo sapiens), Q96LD8; inhibition, % at 10 µM; 330,000 compounds, 1.2% hits; in the data active means inhibition above about 50%
An asterisk follows results filed as active; . = no result given. Only some compounds are listed: those with a hit (about 5% of all), similar ones and a draw of the others.

SMILES | AHR activator | SENP6 inh | SENP7 inh | EBI2 block | SENP8 block-1 | SENP8 block-2
O=c1c2cc(Br)ccc2[nH]c(=S)n1Cc1ccccn1 | 67.4* | -0.3 | -11.3 | 11.7 | 20.5 | -7.7
Cc1ccc(NC(=S)/C(=C(\[O-])c2ccc(C)c([N+](=O)[O-])c2)[n+]2ccccc2)cc1C | 16.4 | -7.8 | -3.4 | . | . | 3.8
CCCCn1c(NC(=S)Nc2ccccc2)nc2ccccc21 | 66.1* | -9.9 | -5.2 | 10.7 | 11.4 | -3.4
CC(C)(C)OC(=O)NN=C(c1ccc(O)cc1)c1ccc(O)cc1 | 31.8 | 3.9 | 1.7 | 4.0 | 12.5 | 2.7
Nc1c(C(=O)N/N=C/c2ccc(OCc3ccccc3)cc2)cnn1-c1ccccc1 | 4.3 | -10.3 | -2.9 | -26.5 | 4.6 | 7.6
COc1ccc(-c2nc3ccc(C)cn3c2NCc2ccc3c(c2)OCO3)cc1 | 69.2* | -1.6 | -4.4 | 2.0 | -351.3 | -11.7
O/C(=C\c1nc2ccccc2nc1/C=C(\O)c1ccccc1)c1ccccc1 | 70.5* | 9.1 | 1.1 | 36.5 | -412.3 | 2.7
COc1ccc(N=Cc2c(O)c3ccccc3n2C(C)=O)cc1 | 9.5 | 33.1 | 2.2 | 4.6 | -91.4 | 5.2
CCn1c2ccccc2c2c3ncc4cccn4c3ccc21 | 65.6* | -11.9 | 14.1 | 4.0 | -292.1 | 7.8
O=C1c2ccccc2C(=O)N1CCCOc1ccccc1 | 66.2* | 7.0 | -1.3 | 1.3 | 18.3 | 2.0
CC(=O)N(C1=C(Cl)C(=O)c2ccccc2C1=O)C1CCCCC1 | 13.1 | 51.0* | 21.2 | 7.9 | -113.3 | 45.0
Cc1cccc(C(=O)NCC(=O)OCC(=O)c2ccc(C)s2)c1 | 0.1 | -9.0 | 0.1 | -3.1 | 14.6 | 7.6
COc1ccc2[nH]cc(CCNC(=O)/C=C/[C@H]3O[C@@H](n4cnc5c(NC(=O)c6ccccc6)ncnc54)[C@H](O)[C@@H]3O)c2c1 | . | . | . | -4.8 | -0.9 | .
O=C1c2ccccc2C(=O)C2OC12 (stereo unspecified) | 15.1 | 37.3 | 5.0 | . | . | 6.2
CC(C(=O)Nc1cccc([N+](=O)[O-])c1)N1C(=O)NC2(CCCC2)C1=O (stereo unspecified) | -2.9 | -18.3 | -7.7 | -1.1 | 18.4 | 1.0
Cc1cc(C(=O)CCl)c(C)n1CCc1ccccc1 | 60.6* | -3.2 | -10.3 | . | . | -4.4
O=[N+]([O-])c1ccc(/C=C/c2ccc3cccc([N+](=O)[O-])c3n2)cc1 | 105.9* | -3.4 | -2.7 | 11.2 | 10.6 | -17.3
Cc1cccc(S(=O)(=O)c2c(N)n(/N=C/c3cccnc3)c3nc4ccccc4nc23)c1 | 10.2 | -25.9 | -10.5 | 39.4 | -271.4 | -2.1
O=C(Nc1ccc(F)c(F)c1)c1cnc(-c2ccccc2)nc1-c1ccccc1 | 65.3* | 9.7 | 4.9 | 17.4 | 2.3 | 8.4
CCOC(=O)Cc1csc(NC(=O)c2cc3c(s2)CCCC3)n1 | 3.6 | 42.2 | 43.3 | 4.7 | -58.7 | 22.6
CN1CCC(=NOc2ccc([N+](=O)[O-])cc2)CC1 | 0.5 | 7.7 | 14.6 | -11.4 | 15.9 | 11.3
Cc1cc(C(=O)CSc2nc3ccc(Cl)cc3[nH]2)c(C)n1C | 78.5* | 2.6 | 13.2 | 14.3 | 3.7 | 7.0
O=C(Nc1ccc(-c2csc(Nc3cccc(C(F)(F)F)c3)n2)cc1)c1ccccc1 | 78.1* | -5.4 | 0.5 | 20.1 | -14.6 | -2.2
OC(c1ccc(F)cc1)c1nc(-c2ccoc2)cs1 (stereo unspecified) | . | . | . | -0.7 | 13.9 | .
Cc1onc(-c2c(F)cccc2Cl)c1C(=O)NCCc1ccncc1 | 10.3 | -5.8 | -8.9 | -0.4 | 8.5 | -12.1
SMILES | AHR activator | SENP6 inh | SENP7 inh | EBI2 block | SENP8 block-1 | SENP8 block-2
COc1cc(NC(=O)c2cccnc2)c(Cl)cc1NC(=O)c1ccc(Cl)cc1 | 63.5* | 8.2 | -3.5 | -8.4 | -4.4 | 1.1
CC(C)c1cccc(-c2csc(C(C)(O)c3ccccc3)n2)c1 (stereo unspecified) | . | . | . | 25.8 | 19.0 | .
Oc1nc(Nc2ccc(Cl)cc2Cl)sc1/C=C1\C=Nc2ccccc21 | 23.7 | -2.1 | -0.2 | -5.6 | 9.9 | -0.8
Cc1ccc(NC(=O)c2ccco2)c(NC(=O)c2ccccc2)c1 | 28.1 | -9.8 | -6.6 | 0.8 | 13.9 | -10.4
CCN(CC)C(=O)N1c2ccccc2CC(N(CC)CC)c2ccccc21 (stereo unspecified) | 1.1 | 5.0 | 0.2 | 3.5 | -36.1 | 2.2
CCC(=O)Nc1nc2ccc(NC(C)=O)cc2s1 | 75.8* | -19.3 | -2.5 | -2.9 | 16.7 | -0.7
C[C@H]1CCC[C@@]2(O[C@H](CCO)C[C@@H](O)[C@@H]2O)O1 | -0.1 | -16.0 | -6.6 | -16.2 | 13.5 | -3.6
COc1cccc(CN2CCC(C(=O)N3CCC(C)CC3)CC2)c1 | -2.2 | -21.0 | -10.3 | 15.5 | 5.0 | -10.5
O=C(CSC(=S)N1CCOCC1)Nc1ncc2c(n1)CC(c1ccco1)CC2=O (stereo unspecified) | 0.0 | -9.9 | -4.9 | 6.0 | 4.8 | -3.4
NNc1nc2sc3c(c2c(=O)n1Cc1ccccc1)CCC3 | 4.8 | 12.5 | 3.4 | 4.1 | 6.0 | -1.1
O=C(Nc1cc(C(F)(F)F)ccc1-n1cncn1)c1cn2ccccc2n1 | 77.9* | -4.1 | 0.4 | 3.4 | -66.0 | 6.2
CCCc1[nH]n(-c2nc3ccccc3s2)c(=O)c1C=NCCCOC | 2.1 | -3.6 | 8.1 | 1.1 | 19.8 | -0.2
Cc1ccc(OCc2ccc(C(=O)O)o2)c([N+](=O)[O-])c1 | 7.0 | 77.1* | 59.0* | -11.5 | 30.2 | 71.9*
O=C(Nc1cccc(C(F)(F)F)c1)c1cccnn1 | 19.9 | 2.8 | 5.2 | -16.3 | 13.0 | -6.6
Nc1nc(NCc2ccccc2)nc(Nc2ccc(F)cc2)c1[N+](=O)[O-] | 103.3* | 15.7 | -0.3 | 4.5 | 11.4 | 3.2
Cc1ccc(NC(=O)c2cc(-c3ccc(C)o3)nc3ccccc23)cc1 | 56.5* | 0.6 | 5.3 | 21.2 | -220.8 | 3.2
Nc1ccccc1-c1nnc(-c2ccccc2N)n1N | 48.2* | 18.6 | 7.5 | -13.0 | -383.7 | 2.2
CCCCn1c(N)c(N(CCOC)C(=O)C2CC(=O)N(c3cccc(SC)c3)C2)c(=O)[nH]c1=O (stereo unspecified) | -0.8 | -9.7 | 2.5 | 0.6 | -3.6 | 5.4
CN(Cc1cn(-c2ccccc2)nc1-c1ccc2c(c1)OCO2)Cc1nccn1C | 47.8* | -11.1 | 8.5 | 6.8 | -5.4 | 3.9
CCCCNC(=O)C1(C)CCCCN1C(=O)c1ccc2ccccc2n1 (stereo unspecified) | . | . | . | 2.6 | 16.4 | .

Screening data: PubChem BioAssay, several laboratories
